Assay outcomes: PubChem, several laboratories
Compounds with a hit are over-represented: about 1.4% of the library has one in this group of screens.
MIN6 prolif = induces beta-cell replication in MIN6 cells | AID 2380 | MIN6 cells proliferation, ATPlite luminescence, 48 h; cells starved in 0.2% serum; 100% = growth in 10% serum | proliferation, % at 10 µM | 330,000 compounds, 0.29% hits;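 active = compounds whose signal lies at least 3.5 SD above the mean of all wells on their plate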;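 also: 0% = DMSO-treated cells in low-serum medium and 100% = 10% serum control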
MOR-DOR inv ag = mu-delta opioid heterodimer inverse agonism; inhibition, % at 9.3 µM; 340,000 compounds, 0.21% hits; AID 504357; cell-based MOR-DOR heterodimer luminescence; in the data active = inhibition above about 22%, passing the limit was not always enough;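 also: 0% = cells with DMSO and 100% = wells without cells with DMSO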
HTR5A ag = counter-screen for OPRM1-OPRD1 agonists: human HTR5A agonism. HTR5A agonist assay, luminescence, cell-based. activation, % at 9.3 µM. 340,000 compounds, 0.61% hits; in the data active = activation mostly above about 9.5%, no sharp cut-off; inactive = mostly below about 7.6%;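 also: 0% = cells with vehicle only and 100% = reference agonist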
pCIP destab = compounds decreasing mouse p/CIP protein stability; AID 1984; 290,000 compounds, 0.01% hits; F442A p/CIP-EGFP cells, EGFP fluorescence, 16 h; decrease of EGFP signal, % at 10 µM; Q05BA5;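 active = EGFP signal decrease of at least 30% at 10 µM or well 3 SD below plate mean, unless failing retest; inactive = the rest, including hits failing retest or dose response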
Target sequence (Q05BA5 1-1403): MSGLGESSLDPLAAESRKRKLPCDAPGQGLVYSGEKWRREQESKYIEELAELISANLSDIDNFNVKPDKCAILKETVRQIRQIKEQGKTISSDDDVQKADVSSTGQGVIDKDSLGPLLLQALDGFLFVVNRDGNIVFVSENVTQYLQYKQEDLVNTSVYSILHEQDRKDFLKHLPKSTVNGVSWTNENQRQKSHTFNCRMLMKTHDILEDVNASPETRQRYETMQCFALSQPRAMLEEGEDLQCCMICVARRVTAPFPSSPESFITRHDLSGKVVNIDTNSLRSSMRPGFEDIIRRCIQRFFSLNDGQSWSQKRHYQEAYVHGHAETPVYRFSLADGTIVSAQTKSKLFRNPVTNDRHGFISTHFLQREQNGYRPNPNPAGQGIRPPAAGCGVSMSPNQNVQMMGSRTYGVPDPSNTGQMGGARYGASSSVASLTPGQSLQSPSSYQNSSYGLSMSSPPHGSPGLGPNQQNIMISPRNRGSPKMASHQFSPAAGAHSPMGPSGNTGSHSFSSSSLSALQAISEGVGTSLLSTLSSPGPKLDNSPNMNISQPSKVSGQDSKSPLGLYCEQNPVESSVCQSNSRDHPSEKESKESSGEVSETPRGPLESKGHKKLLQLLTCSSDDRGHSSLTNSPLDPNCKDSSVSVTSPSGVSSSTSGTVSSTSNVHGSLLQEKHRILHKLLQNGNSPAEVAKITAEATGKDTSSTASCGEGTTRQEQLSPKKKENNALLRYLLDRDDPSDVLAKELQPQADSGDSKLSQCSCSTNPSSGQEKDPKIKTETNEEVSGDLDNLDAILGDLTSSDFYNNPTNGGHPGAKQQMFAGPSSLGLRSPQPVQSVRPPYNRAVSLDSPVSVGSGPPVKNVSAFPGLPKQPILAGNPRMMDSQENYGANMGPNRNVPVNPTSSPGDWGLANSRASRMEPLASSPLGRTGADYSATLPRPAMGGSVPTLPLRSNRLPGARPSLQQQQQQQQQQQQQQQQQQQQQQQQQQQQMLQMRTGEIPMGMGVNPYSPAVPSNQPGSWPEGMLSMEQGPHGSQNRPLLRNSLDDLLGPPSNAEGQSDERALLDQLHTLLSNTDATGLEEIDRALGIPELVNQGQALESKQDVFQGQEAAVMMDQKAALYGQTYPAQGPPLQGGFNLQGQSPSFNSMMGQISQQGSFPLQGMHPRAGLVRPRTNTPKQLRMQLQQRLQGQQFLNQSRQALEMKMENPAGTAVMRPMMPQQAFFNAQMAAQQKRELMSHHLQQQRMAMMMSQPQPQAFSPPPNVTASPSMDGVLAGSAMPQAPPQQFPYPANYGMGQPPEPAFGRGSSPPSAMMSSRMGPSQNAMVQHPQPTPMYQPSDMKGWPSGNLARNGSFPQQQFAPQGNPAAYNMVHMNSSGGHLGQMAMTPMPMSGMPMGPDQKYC
HTR5A inv ctr = counter-screen for OPRM1-OPRD1 inverse agonists: human HTR5A inverse agonism; P47898; HTR5A cell line, luminescence; inhibition, % at 9.3 µM; 340,000 compounds, 0.083% hits; AID 504634; in the data active = inhibition mostly above about 23%, no sharp cut-off; inactive = mostly below about 18%;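 also: 0% = cells with DMSO and 100% = no-cell wells with DMSO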
MOR-DOR ag-1 = agonists of human mu-delta opioid receptor heterodimerization; cells, OPRM1-OPRD1 heterodimerization, luminescence; activation, % at 9.3 µM; 340,000 compounds, 0.3% hits;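 also: 0% = vehicle-treated cells and 100% = reference agonist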
MOR-DOR ag-2 = promotes OPRM1-OPRD1 heterodimerization in HTR5A counter-screen | shares compounds with HTR5A ag | U2OS counter-screen cells, complementation luminescence, 3 h | activation, % at 9.3 µM | 800 compounds, 13% hits
HTR5A ag conf = HTR5A (human) agonism, confirmation; shares compounds with HTR5A ag; HTR5A agonist cell assay, luminescence; activation, % at 9.3 µM; 800 compounds, 17% hits; in the data active = activation above about 17%;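 also: 0% = cells with vehicle only and 100% = full reference agonist response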
The depositor's hits bear a star; nt = not tested or not shown. Rule as the data show it, unless noted: active = activation above about 18%; inactive = the rest.

SMILES | MIN6 prolif | MOR-DOR inv ag | HTR5A ag | pCIP destab | HTR5A inv ctr | MOR-DOR ag-1 | MOR-DOR ag-2 | HTR5A ag conf
Nc1ccc(C(=O)N/N=C/c2cccc(Oc3ccccc3)c2)cc1 | -3 | 14 | 23* | -17 | -84 | -2 | 0 | 27*
CCCN(CC(=O)Nc1ccccc1OC)C(=O)c1ccc(COc2ccccc2)o1 | -1 | 8 | -6 | nt | 14 | -2 | nt | nt
NC(=O)c1ccc(NC(=O)COC(=O)c2c[nH]c3ccccc23)cc1 | 0 | -2 | 18* | nt | -54 | 0 | 17 | -3
COc1cccc(N=C(N)N=C(N)N)c1 | 0 | -2 | 16* | 0 | -43 | 0 | 2 | 2
OC1CCN(c2cc(-c3ccccc3)nc3cc(-c4ccc(F)cc4)nn23)CC1 | -5 | 9 | 1 | -7 | -3 | -2 | nt | nt
CC(=O)C[C@H](O)CC(=O)[C@@H]1OC(=O)CCCCC/C=C/Cc2ccccc21 | 0 | 1 | 2 | nt | 7 | 0 | nt | nt
C=CCn1c(SCC(=O)Nc2sccc2C(N)=O)nc2sc(C)c(C)c2c1=O | -1 | 6 | 18* | nt | -46 | -1 | 0 | -3
CN(C)S(=O)(=O)c1ccc(NC(=O)COc2cccc3c2OC(C)(C)C3)cc1 | 3 | 6 | 24* | nt | -104 | -1 | 4 | 46*
CCCOn1nnnc1-c1ccccc1 | -3 | -1 | 20* | -19 | -56 | 0 | 535* | 3
O=C(c1ccc(Cn2c(=S)[nH]c3ccccc3c2=O)cc1)N1CCN(c2ccccn2)CC1 | -5 | -15 | 16* | -15 | -43 | 3 | 0 | -3
CCOc1ccc(CN(C)c2ccc(S(=O)(=O)N3CCN(C)CC3)cc2[N+](=O)[O-])cc1OC | -7 | 0 | 1 | nt | 3 | 0 | nt | nt
O=C(Cc1ccc(F)cc1)N[C@@H]1c2ccccc2CC[C@H]1OCc1ccccc1 | nt | 1 | 4 | nt | -15 | 0 | nt | nt
CC(C)(C)C1CCC(=NNS(=O)(=O)c2ccc(Br)cc2)CC1 (stereo unspecified) | 0 | -1 | 21* | 0 | -73 | 0 | 7 | 4
O=C(N/N=C1\CCCc2ccccc21)c1ccccc1[N+](=O)[O-] | -2 | -20 | 15* | 7 | 3 | 3 | 2 | 15
O=C(COc1ccc(C(=S)N2CCC(Cc3ccccc3)CC2)cc1)N1CCOCC1 | -2 | 4 | 15* | -3 | -43 | -1 | 5 | 3
Nc1nc(SCC(=O)Nc2cc(Cl)c(Cl)cc2Cl)n[nH]1 | -4 | 6 | 2 | nt | -8 | -1 | nt | nt
COc1ccc(C(=O)CC(=O)C(=O)NCCc2cccc(C)c2)cc1 | -2 | -9 | 16* | -8 | -42 | 2 | 0 | 5
O=C1NC(c2ccccc2)=C(c2nc3ccccc3s2)C(c2ccc(O)cc2)N1 (stereo unspecified) | -6 | -23 | 38* | -20 | -71 | 4 | 13 | 8
O=C(COC(=O)c1ccccc1[N+](=O)[O-])NNC(=O)c1cccs1 | -3 | 7 | 16* | -5 | -3 | -1 | 0 | 0
COc1ccc2[nH]cc(CCNC(=O)C3CCCO3)c2c1 (stereo unspecified) | -1 | 11 | 42* | -3 | -139 | -2 | 3 | 35*
NS(=O)(=O)c1ccc(-c2c(-c3ccccc3)sc3ccccc23)cc1 | -4 | -12 | 1 | nt | -2 | 2 | nt | nt
NCCCCc1ccc2ccc3cccc4ccc1c2c34 | -7 | -36 | 16* | nt | -40 | 7 | 15 | 5
CN(C)c1nc(-c2ccccn2)nnc1-c1ccccc1 | 0 | 8 | -2 | -12 | -7 | -2 | nt | nt
COc1ccc(NC(=O)CN(C)C(=O)/C=C/c2ccc(S(=O)(=O)N3CCCCCC3)cc2)cc1 | -2 | 8 | 2 | nt | -6 | -1 | nt | nt
S=c1ncc2[nH]c(=S)[nH]c2[nH]1 | nt | 1 | -1 | nt | 5 | 0 | nt | nt
SMILES | MIN6 prolif | MOR-DOR inv ag | HTR5A ag | pCIP destab | HTR5A inv ctr | MOR-DOR ag-1 | MOR-DOR ag-2 | HTR5A ag conf
O=C1CNC(=O)/C(=C\c2ccccc2)N1 | 3 | 10 | 3 | -4 | -11 | -2 | nt | nt
COc1ccc(C(=O)N/C(=C\c2cccc3ccccc23)C(=O)NCCc2c[nH]c3ccccc23)cc1OC | 1 | 10 | 19* | -11 | -47 | -2 | 0 | -1
CC(C)CN1C(Nc2ccccc2)=NC[C@@H]1C | 1 | 13 | -1 | 2 | -18 | -3 | nt | nt
CCOc1cc(S(=O)(=O)N2CCCCCC2)ccc1F | -4 | -4 | 20* | 0 | -15 | 1 | 2 | 4
CCOc1ccc(NC(=O)c2cc(=O)[nH]c3ccccc23)cc1 | -3 | 7 | 16* | -16 | -44 | -1 | 21* | -1
COc1ccc(CC(C)N2CCN(c3cccc(C(F)(F)F)c3)CC2)cc1OC (stereo unspecified) | -4 | -27 | 33* | -10 | -106 | 5 | 11 | 29*
CN(c1ncnc(N)c1[N+](=O)[O-])C1CCS(=O)(=O)C1 (stereo unspecified) | 0 | 6 | 2 | -10 | -4 | -1 | nt | nt
CC(C)C(NC(=O)c1ccc(Cl)cc1Cl)C(=O)N1CCN(S(=O)(=O)c2ccccc2)CC1 (stereo unspecified) | 0 | 3 | 2 | nt | -7 | -1 | nt | nt
C/C(=N\Nc1nc2ccccc2[nH]1)c1cc2ccccc2o1 | -3 | -21 | -3 | 1 | -16 | 3 | nt | nt
O=C(COc1ncnc2ccccc12)Nc1cc([N+](=O)[O-])ccc1F | -5 | 10 | 19* | -14 | -57 | -2 | 2 | 1
C=CCN1C=C(C(C)=O)C(=O)CC1 | nt | 7 | -3 | nt | 11 | -2 | nt | nt
COc1cc(NC(=O)c2cccc(S(=O)(=O)N3CCCCC3)c2)cc(OC)c1OC | 3 | 11 | 9 | nt | -21 | -3 | nt | nt
CN(C)c1ccc(NC(=S)N2CCN(c3ncc(C(F)(F)F)cc3Cl)CC2)cc1 | 0 | -11 | 16* | -7 | -10 | 2 | 1 | 5
Cc1cccc(NC(=O)NNC(=O)CCc2ccccc2)c1 | -5 | 2 | 0 | 5 | -10 | 0 | nt | nt
